Data published in PubChem BioAssay AID1159580 (chemical genetic matrix, 2015).
Where “and” joins values, the source holds several entries; their conditions need not be identical. Identical values can stand only once. Out of some 5,500 compounds screened, about 2,000 (36%) were called active. Roughly 18% stayed inconclusive and do not appear here. No stated cut-off is given here; in the data, active means normalized growth mostly below about 0.91 (no sharp cut-off); inconclusive means no clear call, values can overlap the other calls; inactive means mostly above about 0.92. This is one part of the list.

Assay: chemical genetic growth profiling, strain panel (AID 1159580);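 further: tested at 20 µM; growth read once vehicle control cultures reached saturation at 30 °C; 1 = growth at the plate median or of vehicle wells; lower values mean less growth of the strain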
Conditions: growth OD

Measured: normalized growth

COC(=O)C1=C(C)NC(C)=C(C(=O)OCCN(C)Cc2ccccc2)C1c1cccc([N+](=O)[O-])c1 (stereo unspecified)
inactive: S. cerevisiae deletion strains, locus YJR075W, strain HOC1, active compounds read low 0.973 and 0.963 | S. cerevisiae deletion strains, locus YKL009W, strain mrt4, active compounds read low 0.97 | S. cerevisiae deletion strains, locus YKL068W, active compounds read low 0.994 | S. cerevisiae deletion strains, locus YKL085W, strain MDH1 (second series), active compounds read low 0.993 | S. cerevisiae deletion strains, locus YKL085W, strain MDH1, active compounds read low 0.993 | S. cerevisiae deletion strains, locus YKL160W, strain elf1, active compounds read low 0.963 | S. cerevisiae deletion strains, locus YKL190W, strain CNB1, active compounds read low 0.99 | S. cerevisiae deletion strains, locus YKR001C, strain vps1, active compounds read low 1.01 | S. cerevisiae deletion strains, locus YKR026C, strain gcn3, active compounds read low 0.97 | S. cerevisiae deletion strains, locus YKR091W, strain srl3, active compounds read low 0.993 | S. cerevisiae deletion strains, locus YLL001W, strain dnm1, active compounds read low 0.98 | S. cerevisiae deletion strains, locus YLL026W, active compounds read low 0.998 | S. cerevisiae deletion strains, locus YLL041C, strain sdh2, active compounds read low 0.968 | S. cerevisiae deletion strains, locus YLR027C, strain aat2, active compounds read low 0.988 | S. cerevisiae deletion strains, locus YLR039C, strain RIC1, active compounds read low 0.999 | S. cerevisiae deletion strains, locus YLR058C, strain SHM2, active compounds read low 0.963 | S. cerevisiae deletion strains, locus YLR102C, strain apc9, active compounds read low 0.987 | S. cerevisiae deletion strains, locus YLR113W, strain HOG1, active compounds read low 0.93 | S. cerevisiae deletion strains, locus YLR221C, strain rsa3, active compounds read low 0.982 | S. cerevisiae deletion strains, locus YLR258W, strain gsy2, active compounds read low 0.973 | S. cerevisiae deletion strains, locus YLR262C, strain YPT6 (second series), active compounds read low 0.952 | S. cerevisiae deletion strains, locus YLR262C, strain YPT6, active compounds read low 0.947 | S. cerevisiae deletion strains, locus YLR268W, strain sec22, active compounds read low 1 | S. cerevisiae deletion strains, locus YLR320W, strain mms22, active compounds read low 0.986 | S. cerevisiae deletion strains, locus YLR330W, strain CHS5, active compounds read low 0.993 | S. cerevisiae deletion strains, locus YLR342W, strain FKS1 (second series), active compounds read low 0.957 | S. cerevisiae deletion strains, locus YLR342W, strain FKS1, active compounds read low 0.996 | S. cerevisiae deletion strains, locus YLR357W, strain rsc2, active compounds read low 0.965 | S. cerevisiae deletion strains, locus YLR370C, strain arc18, active compounds read low 0.984 | S. cerevisiae deletion strains, locus YLR371W, strain rom2, active compounds read low 0.967 | S. cerevisiae deletion strains, locus YLR384C, strain iki3, active compounds read low 0.98 | S. cerevisiae deletion strains, locus YLR418C, strain cdc73, active compounds read low 0.96 | S. cerevisiae deletion strains, locus YML016C, strain PPZ1, active compounds read low 0.99 | S. cerevisiae deletion strains, locus YML032C, strain rad52, active compounds read low 0.961 | S. cerevisiae deletion strains, locus YML120C, strain ndi1, active compounds read low 1.02 | S. cerevisiae deletion strains, locus YML124C, strain tub3, active compounds read low 0.992 | S. cerevisiae deletion strains, locus YMR058W, strain fet3, active compounds read low 0.993 | S. cerevisiae deletion strains, locus YMR078C, strain ctf18, active compounds read low 0.977 | S. cerevisiae deletion strains, locus YMR125W, strain sto1, active compounds read low 0.978 | S. cerevisiae deletion strains, locus YMR129W, active compounds read low 1 | S. cerevisiae deletion strains, locus YMR205C, strain PFK2, active compounds read low 0.986 | S. cerevisiae deletion strains, locus YMR223W, strain ubp8, active compounds read low 0.978 | S. cerevisiae deletion strains, locus YMR231W, strain pep5, active compounds read low 0.998 | S. cerevisiae deletion strains, locus YMR263W, strain SAP30, active compounds read low 0.988 | S. cerevisiae deletion strains, locus YMR307W, strain GAS1, active compounds read low 0.744 | S. cerevisiae deletion strains, locus YNL067W, strain RPL9B, active compounds read low 0.999 | S. cerevisiae deletion strains, locus YNL071W, strain lat1, active compounds read low 0.97 | S. cerevisiae deletion strains, locus YNL128W, strain TEP1, active compounds read low 0.987 and 1.05 | S. cerevisiae deletion strains, locus YNL153C, strain GIM3, active compounds read low 0.98 | S. cerevisiae deletion strains, locus YNL175C, strain NOP13, active compounds read low 1 | S. cerevisiae deletion strains, locus YNL183C, strain NPR1, active compounds read low 0.923 | S. cerevisiae deletion strains, locus YNL197C, strain WHI3, active compounds read low 1.02 | S. cerevisiae deletion strains, locus YNL209W, strain ssb2, active compounds read low 0.978 | S. cerevisiae deletion strains, locus YNL224C, strain SQS1, active compounds read low 0.993 | S. cerevisiae deletion strains, locus YNL233W, strain BNI4, active compounds read low 0.981 | S. cerevisiae deletion strains, locus YNL248C, strain rpa49, active compounds read low 0.968 | S. cerevisiae deletion strains, locus YNL250W, strain rad50, active compounds read low 0.981 | S. cerevisiae deletion strains, locus YNL271C, strain bni1, active compounds read low 1 | S. cerevisiae deletion strains, locus YNL298W, strain CLA4, active compounds read low 0.996 | S. cerevisiae deletion strains, locus YNL307C, strain MCK1, active compounds read low 0.968 | S. cerevisiae deletion strains, locus YNL322C, strain KRE1 (second series), active compounds read low 0.996 | S. cerevisiae deletion strains, locus YNL322C, strain KRE1, active compounds read low 0.995 | S. cerevisiae deletion strains, locus YNR049C, strain mso1, active compounds read low 0.974 | S. cerevisiae deletion strains, locus YNR052C, strain pop2, active compounds read low 0.999 | S. cerevisiae deletion strains, locus YOL006C, strain TOP1, active compounds read low 1.01 | S. cerevisiae deletion strains, locus YOL012C, strain htz1 0.795 | S. cerevisiae deletion strains, locus YOL147C, strain pex11, active compounds read low 0.99 | S. cerevisiae deletion strains, locus YOR001W, strain rrp6, active compounds read low 0.994 | S. cerevisiae deletion strains, locus YOR061W, strain CKA2, active compounds read low 0.964 | S. cerevisiae deletion strains, locus YOR069W, strain VPS5, active compounds read low 1.01 | S. cerevisiae deletion strains, locus YOR070C, strain gyp1, active compounds read low 0.979 | S. cerevisiae deletion strains, locus YOR080W, strain dia2, active compounds read low 0.979 | S. cerevisiae deletion strains, locus YOR083W, strain WHI5 (second series), active compounds read low 1.01 | S. cerevisiae deletion strains, locus YOR083W, strain WHI5, active compounds read low 1 | S. cerevisiae deletion strains, locus YOR106W, strain vam3, active compounds read low 0.971 | S. cerevisiae deletion strains, locus YOR136W, strain idh2, active compounds read low 0.984 | S. cerevisiae deletion strains, locus YOR144C, strain elg1, active compounds read low 0.999 | S. cerevisiae deletion strains, locus YOR184W, strain ser1, active compounds read low 0.956 | S. cerevisiae deletion strains, locus YOR231W, strain MKK1, active compounds read low 0.969 | S. cerevisiae deletion strains, locus YOR265W, strain rbl2, active compounds read low 0.999 | S. cerevisiae deletion strains, locus YOR270C, strain vph1, active compounds read low 0.939 | S. cerevisiae deletion strains, locus YOR290C, strain snf2, active compounds read low 0.975 | S. cerevisiae deletion strains, locus YOR316C, strain cot1, active compounds read low 0.98 | S. cerevisiae deletion strains, locus YPL051W, strain arl3, active compounds read low 0.979 | S. cerevisiae deletion strains, locus YPL055C, strain LGE1, active compounds read low 0.951 and 0.966 | S. cerevisiae deletion strains, locus YPL078C, strain atp4, active compounds read low 0.995 | S. cerevisiae deletion strains, locus YPL106C, strain sse1, active compounds read low 0.887 | S. cerevisiae deletion strains, locus YPL240C, strain hsp82, active compounds read low 0.985 | S. cerevisiae deletion strains, locus YPL241C, strain CIN2, active compounds read low 0.991 and 0.972 | S. cerevisiae deletion strains, locus YPL256C, strain CLN2, active compounds read low 0.957 | S. cerevisiae deletion strains, locus YPR119W, strain clb2, active compounds read low 0.984 | S. cerevisiae deletion strains, locus YPR141C, strain kar3, active compounds read low 0.982 | S. cerevisiae deletion strains, locus YPR163C, strain tif3, active compounds read low 0.996 | S. cerevisiae deletion strains, locus YPR167C, strain met16, active compounds read low 0.988 | S. cerevisiae deletion strains, strain wtn01, active compounds read low 0.981 | S. cerevisiae strains, strain wild type, active compounds read low 0.998
